According to publication PMC8384837, “Expanding the binding specificity for RNA recognition by a PUF domain”:

What was measured:
Test in all cases: yeast three-hybrid, YBZ-1, SC-Leu-His + 0.5 mM 3-AT, 4 days
Conditions in all cases: tags: N-Gal4 AD-HA kept; label: inside an RPR1-promoter hybrid RNA with tandem MS2 sites; ssRNA
PUM1 PUF domain R3-RSS = PUM1 PUF domain R3-RSS (Homo sapiens, UniProt Q14671 828-1176, C935R;R936S;Q939S)
Outline: (§1)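 Sequencing with Illumina followed PCR amplification of the repeat regions from transformants grown four days on SC-Leu (input) or SC-Leu-His + 0.5 mM 3-AT (selection). The transformants were strain YBZ-1 with a LexA–MS2 coat fusion and a HIS3 reporter, carrying Pumilio-1 PUF domain libraries and matching RNA elements. The interaction score is the log change in variant frequency from input to selection, computed in log2 with a pseudocount of 1 for absent variants.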

PUM1 PUF domain R5-RTR = PUM1 PUF domain R5-RTR (Homo sapiens, UniProt Q14671 828-1176, C1007R;R1008T;Q1011R)
Outline: as §1

PUM1 PUF domain R5-LHA = PUM1 PUF domain R5-LHA (Homo sapiens, UniProt Q14671 828-1176, C1007L;R1008H;Q1011A)
Outline: as §1

PUM1 PUF domain R5-RRR = PUM1 PUF domain R5-RRR (Homo sapiens, UniProt Q14671 828-1176, C1007R;Q1011R)
Outline: as §1

PUM1 PUF domain R1-YVR = PUM1 PUF domain R1-YVR (Homo sapiens, UniProt Q14671 828-1176, S863Y;R864V;Q867R)
Outline: as §1

PUM1 PUF domain R1-KGV = PUM1 PUF domain R1-KGV (Homo sapiens, UniProt Q14671 828-1176, S863K;R864G;Q867V)
Outline: as §1

PUM1 PUF domain R7-ATR = PUM1 PUF domain R7-ATR (Homo sapiens, UniProt Q14671 828-1176, S1079A;N1080T;E1083R)
Outline: as §1

PUM1 PUF domain R8-KFF = PUM1 PUF domain R8-KFF (Homo sapiens, UniProt Q14671 828-1176, N1122K;Y1123F;Q1126F)
Outline: as §1

PUM1 PUF domain R8-HFV = PUM1 PUF domain R8-HFV (Homo sapiens, UniProt Q14671 828-1176, N1122H;Y1123F;Q1126V)
Outline: as §1

PUM1 PUF domain R5-LHA, sequence (Q14671 828-1176 C1007L/R1008H/Q1011A): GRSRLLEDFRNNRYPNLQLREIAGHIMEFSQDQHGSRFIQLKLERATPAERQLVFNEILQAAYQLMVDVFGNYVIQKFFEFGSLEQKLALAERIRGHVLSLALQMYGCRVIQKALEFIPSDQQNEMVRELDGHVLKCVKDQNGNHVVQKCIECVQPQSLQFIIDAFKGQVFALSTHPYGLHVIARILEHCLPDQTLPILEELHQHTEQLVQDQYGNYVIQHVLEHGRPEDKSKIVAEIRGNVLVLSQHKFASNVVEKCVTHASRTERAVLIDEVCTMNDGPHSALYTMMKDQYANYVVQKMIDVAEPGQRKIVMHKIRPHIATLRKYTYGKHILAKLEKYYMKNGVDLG
PUM1 PUF domain R5-RRR, sequence (Q14671 828-1176 C1007R/Q1011R): as the sequence (Q14671 828-1176 C1007L/R1008H/Q1011A) above, with L180R, H181R, A184R counted along it
PUM1 PUF domain R1-YVR, sequence (Q14671 828-1176 S863Y/R864V/Q867R): as the sequence (Q14671 828-1176 C1007L/R1008H/Q1011A) above, with S36Y, R37V, Q40R, L180C, H181R, A184Q counted along it
PUM1 PUF domain R8-KFF, sequence (Q14671 828-1176 N1122K/Y1123F/Q1126F): as the sequence (Q14671 828-1176 C1007L/R1008H/Q1011A) above, with L180C, H181R, A184Q, N295K, Y296F, Q299F counted along it

## GGCUAGAACUAGUGGAUCCCCCGGCGCCCGGCGGCUCGAGCCCGGGUAAGUGUAAUUAGUCUGCAUGCCGCCGGGCGCCAUGCCUGCAGGUCGACUCUAGAAAACAUG
PUM1 PUF domain R3-RSS
  binding signal: 3.63 log2 enrichment (interaction score)

## GGCUAGAACUAGUGGAUCCCCCGGCGCCCGGCGGCUCGAGCCCGGGUAAGUGUCAAUAGUCUGCAUGCCGCCGGGCGCCAUGCCUGCAGGUCGACUCUAGAAAACAUG
PUM1 PUF domain R5-RTR
  binding signal: 3.19 log2 enrichment (interaction score)
PUM1 PUF domain R5-LHA
  binding signal: 3 log2 enrichment (interaction score)
PUM1 PUF domain R5-RRR
  binding signal: 4.35 log2 enrichment (interaction score)

## GGCUAGAACUAGUGGAUCCCCCGGCGCCCGGCGGCUCGAGCCCGGGUAAGUGUAAAUCGUCUGCAUGCCGCCGGGCGCCAUGCCUGCAGGUCGACUCUAGAAAACAUG
PUM1 PUF domain R1-YVR
  binding signal: 6.93 log2 enrichment (interaction score)
PUM1 PUF domain R1-KGV
  binding signal: 4.16 log2 enrichment (interaction score)

## GGCUAGAACUAGUGGAUCCCCCGGCGCCCGGCGGCUCGAGCCCGGGUAAGUGUAAGUAGUCUGCAUGCCGCCGGGCGCCAUGCCUGCAGGUCGACUCUAGAAAACAUG
PUM1 PUF domain R3-RSS
  binding signal: 0.48 log2 enrichment (interaction score)

## GGCUAGAACUAGUGGAUCCCCCGGCGCCCGGCGGCUCGAGCCCGGGUAAGUUUAAAUAGUCUGCAUGCCGCCGGGCGCCAUGCCUGCAGGUCGACUCUAGAAAACAUG
PUM1 PUF domain R7-ATR
  binding signal: 3.43 log2 enrichment (interaction score)

## GGCUAGAACUAGUGGAUCCCCCGGCGCCCGGCGGCUCGAGCCCGGGUAAGUGUAAAUUGUCUGCAUGCCGCCGGGCGCCAUGCCUGCAGGUCGACUCUAGAAAACAUG
PUM1 PUF domain R1-YVR
  binding signal: 6.97 log2 enrichment (interaction score)
PUM1 PUF domain R1-KGV
  binding signal: 3.66 log2 enrichment (interaction score)

## GGCUAGAACUAGUGGAUCCCCCGGCGCCCGGCGGCUCGAGCCCGGGUAAGUGUAAAUAGUCUGCAUGCCGCCGGGCGCCAUGCCUGCAGGUCGACUCUAGAAAACAUG
PUM1 PUF domain R5-LHA
  binding signal: 2.04 log2 enrichment (interaction score)
PUM1 PUF domain R5-RRR
  binding signal: 2.32 log2 enrichment (interaction score)
PUM1 PUF domain R8-KFF
  binding signal: 2.66 log2 enrichment (interaction score)
PUM1 PUF domain R8-HFV
  binding signal: 2.65 log2 enrichment (interaction score)

## GGCUAGAACUAGUGGAUCCCCCGGCGCCCGGCGGCUCGAGCCCGGGUAAGUGUUAAUAGUCUGCAUGCCGCCGGGCGCCAUGCCUGCAGGUCGACUCUAGAAAACAUG
PUM1 PUF domain R5-RTR
  binding signal: 2.56 log2 enrichment (interaction score)
PUM1 PUF domain R5-LHA
  binding signal: 4.62 log2 enrichment (interaction score)
PUM1 PUF domain R5-RRR
  binding signal: 4.33 log2 enrichment (interaction score)
